What was measured:
[1] = biological target: Fibroblast growth factor receptor 4 (Homo sapiens) (UniProt P22455); conditions: at 1 µM;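 note: reported figure is the averaged percent inhibition of FGFR4, from the GSK PKIS kinase screening panel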
[2] = biological target: Tyrosine-protein kinase Fgr (Homo sapiens) (UniProt P09769); conditions: at 0.1 µM
[3] = biological target: Tyrosine-protein kinase Fgr (Homo sapiens) (UniProt P09769); conditions: at 1 µM
[4] = biological target: Vascular endothelial growth factor receptor 1 (Homo sapiens) (UniProt P17948); conditions: at 0.1 µM
[5] = biological target: Vascular endothelial growth factor receptor 1 (Homo sapiens) (UniProt P17948); conditions: at 1 µM
[6] = biological target: Receptor-type tyrosine-protein kinase FLT3 (Homo sapiens) (UniProt P36888); conditions: at 0.1 µM
[7] = biological target: Receptor-type tyrosine-protein kinase FLT3 (Homo sapiens) (UniProt P36888); conditions: at 1 µM
[8] = system: T1, Receptor-type tyrosine-protein kinase FLT3 (Homo sapiens), P36888 [D835Y]; conditions: at 0.1 µM
T1 sequence (whole entry): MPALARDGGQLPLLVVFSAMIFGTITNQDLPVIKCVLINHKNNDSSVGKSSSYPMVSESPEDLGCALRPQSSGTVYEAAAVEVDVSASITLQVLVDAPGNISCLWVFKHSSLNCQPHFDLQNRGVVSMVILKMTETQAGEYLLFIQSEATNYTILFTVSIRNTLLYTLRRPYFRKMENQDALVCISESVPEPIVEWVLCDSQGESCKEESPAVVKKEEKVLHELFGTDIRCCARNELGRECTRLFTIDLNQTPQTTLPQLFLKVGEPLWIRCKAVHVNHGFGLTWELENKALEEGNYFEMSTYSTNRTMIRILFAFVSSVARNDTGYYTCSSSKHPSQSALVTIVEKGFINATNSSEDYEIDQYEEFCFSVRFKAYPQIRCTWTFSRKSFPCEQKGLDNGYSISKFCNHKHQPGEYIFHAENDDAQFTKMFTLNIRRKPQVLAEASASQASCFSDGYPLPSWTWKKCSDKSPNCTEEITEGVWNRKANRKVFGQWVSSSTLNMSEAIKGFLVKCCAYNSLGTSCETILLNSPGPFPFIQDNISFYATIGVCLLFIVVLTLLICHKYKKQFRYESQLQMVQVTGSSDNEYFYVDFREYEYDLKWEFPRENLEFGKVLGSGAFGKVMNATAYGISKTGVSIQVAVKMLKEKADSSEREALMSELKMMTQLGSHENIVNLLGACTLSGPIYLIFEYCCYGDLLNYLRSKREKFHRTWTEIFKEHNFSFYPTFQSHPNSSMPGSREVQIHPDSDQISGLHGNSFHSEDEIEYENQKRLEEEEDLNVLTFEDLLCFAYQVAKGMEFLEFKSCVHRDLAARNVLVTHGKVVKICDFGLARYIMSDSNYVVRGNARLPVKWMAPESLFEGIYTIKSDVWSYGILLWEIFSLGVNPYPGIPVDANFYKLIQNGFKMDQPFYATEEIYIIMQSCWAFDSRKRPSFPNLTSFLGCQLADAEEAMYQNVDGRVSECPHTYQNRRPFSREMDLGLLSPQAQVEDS

[9] = biological target: Non-receptor tyrosine-protein kinase TYK2 (Homo sapiens) (UniProt P29597); conditions: at 1 µM;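 note: values are mean percent inhibition of TYK2 kinase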
[10] = biological target: T2, Tyrosine-protein kinase receptor TYRO3 (Homo sapiens) (UniProt Q06418); conditions: at 0.1 µM
T2 sequence (whole entry): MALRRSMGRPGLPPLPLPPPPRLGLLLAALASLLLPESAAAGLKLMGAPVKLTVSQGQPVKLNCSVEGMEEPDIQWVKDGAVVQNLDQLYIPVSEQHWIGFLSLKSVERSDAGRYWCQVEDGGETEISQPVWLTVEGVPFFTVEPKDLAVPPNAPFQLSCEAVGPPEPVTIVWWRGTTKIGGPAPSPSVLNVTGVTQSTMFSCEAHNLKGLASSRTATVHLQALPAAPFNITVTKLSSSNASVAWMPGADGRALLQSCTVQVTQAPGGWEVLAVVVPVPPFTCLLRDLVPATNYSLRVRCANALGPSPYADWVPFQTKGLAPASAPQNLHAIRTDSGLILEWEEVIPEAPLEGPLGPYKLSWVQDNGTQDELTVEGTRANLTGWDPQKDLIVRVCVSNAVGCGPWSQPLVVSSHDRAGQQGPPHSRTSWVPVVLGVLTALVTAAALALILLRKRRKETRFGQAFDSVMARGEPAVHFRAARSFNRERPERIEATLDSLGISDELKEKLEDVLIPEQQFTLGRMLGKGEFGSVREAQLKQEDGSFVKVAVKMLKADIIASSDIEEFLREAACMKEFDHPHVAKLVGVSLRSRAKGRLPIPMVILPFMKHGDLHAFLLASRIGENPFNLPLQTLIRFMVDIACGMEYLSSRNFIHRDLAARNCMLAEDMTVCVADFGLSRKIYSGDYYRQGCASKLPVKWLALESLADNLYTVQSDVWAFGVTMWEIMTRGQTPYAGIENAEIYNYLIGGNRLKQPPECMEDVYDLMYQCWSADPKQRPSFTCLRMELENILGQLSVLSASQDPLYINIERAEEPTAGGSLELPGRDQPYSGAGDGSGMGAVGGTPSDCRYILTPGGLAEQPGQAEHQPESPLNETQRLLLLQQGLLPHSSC

[11] = biological target: T2, Tyrosine-protein kinase receptor TYRO3 (Homo sapiens); conditions: at 1 µM
[12] = biological target: Tyrosine-protein kinase Yes (Homo sapiens) (UniProt P07947); conditions: at 0.1 µM
[13] = biological target: Tyrosine-protein kinase Yes (Homo sapiens) (UniProt P07947); conditions: at 1 µM
[14] = biological target: T3, Tyrosine-protein kinase ZAP-70 (Homo sapiens) (UniProt P43403); conditions: at 0.1 µM
T3 sequence (whole entry): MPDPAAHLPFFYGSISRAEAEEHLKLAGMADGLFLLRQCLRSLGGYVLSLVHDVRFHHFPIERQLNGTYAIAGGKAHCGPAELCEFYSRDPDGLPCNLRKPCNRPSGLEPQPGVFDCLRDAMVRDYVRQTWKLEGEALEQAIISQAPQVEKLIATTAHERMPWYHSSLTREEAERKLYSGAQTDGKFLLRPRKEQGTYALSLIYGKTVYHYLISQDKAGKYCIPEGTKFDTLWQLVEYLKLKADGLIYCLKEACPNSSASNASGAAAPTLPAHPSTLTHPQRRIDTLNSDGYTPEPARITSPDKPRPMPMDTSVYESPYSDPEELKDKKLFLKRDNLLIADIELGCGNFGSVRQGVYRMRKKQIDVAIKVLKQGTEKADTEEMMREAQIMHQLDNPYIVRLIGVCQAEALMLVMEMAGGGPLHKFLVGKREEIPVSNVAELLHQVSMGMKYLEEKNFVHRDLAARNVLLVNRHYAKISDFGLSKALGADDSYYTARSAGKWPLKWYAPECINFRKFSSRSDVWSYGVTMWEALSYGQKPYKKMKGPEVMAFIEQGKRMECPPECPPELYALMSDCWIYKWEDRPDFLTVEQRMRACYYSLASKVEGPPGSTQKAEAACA

[15] = biological target: T3, Tyrosine-protein kinase ZAP-70 (Homo sapiens); conditions: at 1 µM
[16] = biological target: Serine/threonine-protein kinase B-raf (Homo sapiens) (UniProt P15056); conditions: at 0.1 µM
[17] = biological target: Serine/threonine-protein kinase B-raf (Homo sapiens) (UniProt P15056); conditions: at 1 µM
[18] = system: Serine/threonine-protein kinase B-raf (Homo sapiens), P15056 [V600E]; conditions: at 0.1 µM
[19] = system: Serine/threonine-protein kinase B-raf (Homo sapiens), P15056 [V600E]; conditions: at 1 µM
[20] = biological target: RAF proto-oncogene serine/threonine-protein kinase (Homo sapiens) (UniProt P04049); conditions: at 0.1 µM;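 note: values are mean CRAF kinase inhibition from profiling of the GSK Published Kinase Inhibitor Set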
Chain of RAF proto-oncogene serine/threonine-protein kinase (Homo sapiens) (P04049 whole entry): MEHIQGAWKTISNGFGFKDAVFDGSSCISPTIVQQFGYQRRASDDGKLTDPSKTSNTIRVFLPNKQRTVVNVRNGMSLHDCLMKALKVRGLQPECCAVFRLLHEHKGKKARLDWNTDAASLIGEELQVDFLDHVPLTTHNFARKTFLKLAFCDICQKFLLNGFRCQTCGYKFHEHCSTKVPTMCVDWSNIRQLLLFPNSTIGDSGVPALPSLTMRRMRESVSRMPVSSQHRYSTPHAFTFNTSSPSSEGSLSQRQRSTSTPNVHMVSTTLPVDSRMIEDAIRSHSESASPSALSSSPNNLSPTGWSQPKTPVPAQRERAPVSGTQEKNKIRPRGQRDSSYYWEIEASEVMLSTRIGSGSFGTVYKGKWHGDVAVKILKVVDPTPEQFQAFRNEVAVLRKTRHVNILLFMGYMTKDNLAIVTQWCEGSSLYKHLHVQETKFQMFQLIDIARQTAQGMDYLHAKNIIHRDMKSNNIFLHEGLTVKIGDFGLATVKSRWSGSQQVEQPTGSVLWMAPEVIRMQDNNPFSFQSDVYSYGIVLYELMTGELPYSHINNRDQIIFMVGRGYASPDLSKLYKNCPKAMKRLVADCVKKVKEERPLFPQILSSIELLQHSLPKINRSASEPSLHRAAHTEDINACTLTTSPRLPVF

Chain of Fibroblast growth factor receptor 4 (Homo sapiens) (P22455 22-802 limits assumed): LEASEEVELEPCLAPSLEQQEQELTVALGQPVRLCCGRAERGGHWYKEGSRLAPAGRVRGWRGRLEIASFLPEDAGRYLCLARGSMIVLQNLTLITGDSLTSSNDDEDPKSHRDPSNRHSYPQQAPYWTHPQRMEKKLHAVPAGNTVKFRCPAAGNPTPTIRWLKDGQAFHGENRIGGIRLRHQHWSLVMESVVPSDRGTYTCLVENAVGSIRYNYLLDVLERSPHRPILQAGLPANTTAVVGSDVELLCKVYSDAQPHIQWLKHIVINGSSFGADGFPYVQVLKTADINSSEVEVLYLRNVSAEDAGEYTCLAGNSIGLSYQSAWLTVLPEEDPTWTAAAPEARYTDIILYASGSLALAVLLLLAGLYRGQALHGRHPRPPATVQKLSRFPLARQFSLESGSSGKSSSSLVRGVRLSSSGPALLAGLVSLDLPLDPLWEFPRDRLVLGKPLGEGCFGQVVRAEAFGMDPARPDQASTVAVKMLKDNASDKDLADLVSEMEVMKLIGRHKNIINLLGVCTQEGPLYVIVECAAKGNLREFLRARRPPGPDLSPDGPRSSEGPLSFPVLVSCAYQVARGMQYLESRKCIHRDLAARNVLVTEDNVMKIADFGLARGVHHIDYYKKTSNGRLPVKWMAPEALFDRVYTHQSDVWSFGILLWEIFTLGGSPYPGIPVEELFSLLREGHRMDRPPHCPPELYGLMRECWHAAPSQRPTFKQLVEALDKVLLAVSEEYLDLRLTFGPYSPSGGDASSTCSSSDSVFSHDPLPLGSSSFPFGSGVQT
Chain of Tyrosine-protein kinase Fgr (Homo sapiens) (P09769 2-529 limits assumed): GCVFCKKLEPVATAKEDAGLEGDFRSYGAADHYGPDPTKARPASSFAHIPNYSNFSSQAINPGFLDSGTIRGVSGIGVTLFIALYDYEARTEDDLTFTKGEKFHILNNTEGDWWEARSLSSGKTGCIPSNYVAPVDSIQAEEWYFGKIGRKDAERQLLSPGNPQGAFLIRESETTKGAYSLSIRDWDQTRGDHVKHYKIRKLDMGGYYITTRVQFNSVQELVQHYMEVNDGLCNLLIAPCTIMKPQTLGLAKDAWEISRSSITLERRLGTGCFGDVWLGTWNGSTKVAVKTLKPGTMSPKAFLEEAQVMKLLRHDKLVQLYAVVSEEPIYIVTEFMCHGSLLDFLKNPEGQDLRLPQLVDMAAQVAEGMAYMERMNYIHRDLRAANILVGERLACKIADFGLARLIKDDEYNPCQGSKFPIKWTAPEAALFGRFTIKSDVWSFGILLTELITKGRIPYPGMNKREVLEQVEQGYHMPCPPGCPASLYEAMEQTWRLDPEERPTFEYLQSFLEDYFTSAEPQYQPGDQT
Chain of Vascular endothelial growth factor receptor 1 (Homo sapiens) (P17948 whole entry): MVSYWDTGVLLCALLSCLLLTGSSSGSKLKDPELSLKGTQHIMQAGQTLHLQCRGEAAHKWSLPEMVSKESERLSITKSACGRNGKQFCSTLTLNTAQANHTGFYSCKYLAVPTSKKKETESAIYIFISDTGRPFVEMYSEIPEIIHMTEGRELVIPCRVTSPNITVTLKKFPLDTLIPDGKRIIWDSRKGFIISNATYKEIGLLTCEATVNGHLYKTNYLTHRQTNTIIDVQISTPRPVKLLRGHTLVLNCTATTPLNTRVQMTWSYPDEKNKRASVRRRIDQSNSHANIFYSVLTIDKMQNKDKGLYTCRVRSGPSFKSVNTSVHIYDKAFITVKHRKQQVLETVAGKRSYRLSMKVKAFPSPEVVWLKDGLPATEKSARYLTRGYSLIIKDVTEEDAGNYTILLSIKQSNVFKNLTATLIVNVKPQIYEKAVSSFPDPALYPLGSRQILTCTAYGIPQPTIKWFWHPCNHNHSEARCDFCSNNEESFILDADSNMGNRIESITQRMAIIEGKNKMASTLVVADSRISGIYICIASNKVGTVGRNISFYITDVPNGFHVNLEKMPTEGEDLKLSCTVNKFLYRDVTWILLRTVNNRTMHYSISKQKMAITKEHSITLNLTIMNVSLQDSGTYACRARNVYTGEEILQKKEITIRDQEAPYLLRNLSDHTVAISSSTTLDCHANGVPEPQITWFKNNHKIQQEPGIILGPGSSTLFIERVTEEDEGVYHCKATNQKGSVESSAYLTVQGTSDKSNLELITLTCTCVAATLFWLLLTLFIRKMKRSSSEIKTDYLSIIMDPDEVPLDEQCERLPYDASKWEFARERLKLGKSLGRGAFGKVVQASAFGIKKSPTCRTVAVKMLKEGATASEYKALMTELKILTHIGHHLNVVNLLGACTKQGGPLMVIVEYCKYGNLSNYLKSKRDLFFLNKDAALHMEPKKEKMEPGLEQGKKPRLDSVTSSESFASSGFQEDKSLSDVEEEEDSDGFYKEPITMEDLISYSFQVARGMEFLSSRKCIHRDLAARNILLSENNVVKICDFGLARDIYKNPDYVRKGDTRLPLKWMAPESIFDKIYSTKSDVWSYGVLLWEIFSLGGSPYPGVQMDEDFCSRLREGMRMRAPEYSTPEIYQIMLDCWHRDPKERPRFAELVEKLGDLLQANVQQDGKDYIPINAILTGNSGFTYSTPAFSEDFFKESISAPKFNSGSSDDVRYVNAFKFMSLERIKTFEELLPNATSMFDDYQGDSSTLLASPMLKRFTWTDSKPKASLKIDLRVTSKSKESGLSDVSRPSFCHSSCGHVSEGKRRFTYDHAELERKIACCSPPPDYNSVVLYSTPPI
Chain of Non-receptor tyrosine-protein kinase TYK2 (Homo sapiens) (P29597 whole entry): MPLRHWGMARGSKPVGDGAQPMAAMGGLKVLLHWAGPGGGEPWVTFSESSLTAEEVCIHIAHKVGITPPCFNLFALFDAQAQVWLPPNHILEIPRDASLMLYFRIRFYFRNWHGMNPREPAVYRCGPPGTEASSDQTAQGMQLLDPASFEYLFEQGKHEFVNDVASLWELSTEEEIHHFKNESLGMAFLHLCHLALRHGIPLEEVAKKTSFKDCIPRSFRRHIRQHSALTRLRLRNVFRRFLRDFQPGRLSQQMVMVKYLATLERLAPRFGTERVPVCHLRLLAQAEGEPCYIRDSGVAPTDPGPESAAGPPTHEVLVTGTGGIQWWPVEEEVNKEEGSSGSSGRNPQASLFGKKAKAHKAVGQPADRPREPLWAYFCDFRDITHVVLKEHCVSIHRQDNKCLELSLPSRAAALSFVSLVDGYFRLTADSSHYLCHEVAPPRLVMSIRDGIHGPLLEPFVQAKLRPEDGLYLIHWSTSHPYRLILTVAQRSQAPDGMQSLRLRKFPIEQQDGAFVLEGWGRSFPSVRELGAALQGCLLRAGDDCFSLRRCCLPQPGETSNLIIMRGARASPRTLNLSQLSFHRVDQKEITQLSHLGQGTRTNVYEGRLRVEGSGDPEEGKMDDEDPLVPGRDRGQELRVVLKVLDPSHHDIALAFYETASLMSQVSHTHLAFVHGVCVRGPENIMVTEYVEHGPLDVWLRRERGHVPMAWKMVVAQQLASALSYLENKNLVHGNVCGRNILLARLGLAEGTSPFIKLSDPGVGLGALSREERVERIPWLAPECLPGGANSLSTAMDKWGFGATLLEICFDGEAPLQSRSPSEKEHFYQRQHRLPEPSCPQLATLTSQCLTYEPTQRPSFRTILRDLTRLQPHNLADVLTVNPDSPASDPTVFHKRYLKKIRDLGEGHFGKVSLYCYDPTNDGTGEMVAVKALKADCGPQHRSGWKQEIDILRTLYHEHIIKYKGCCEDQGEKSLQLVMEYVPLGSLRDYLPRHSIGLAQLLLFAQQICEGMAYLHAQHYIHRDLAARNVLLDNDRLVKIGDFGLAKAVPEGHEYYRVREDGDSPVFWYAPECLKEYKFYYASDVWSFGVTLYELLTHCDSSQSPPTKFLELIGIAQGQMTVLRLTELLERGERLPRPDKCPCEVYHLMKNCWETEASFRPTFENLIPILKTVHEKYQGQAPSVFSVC
Chain of Tyrosine-protein kinase Yes (Homo sapiens) (P07947 2-543 limits assumed): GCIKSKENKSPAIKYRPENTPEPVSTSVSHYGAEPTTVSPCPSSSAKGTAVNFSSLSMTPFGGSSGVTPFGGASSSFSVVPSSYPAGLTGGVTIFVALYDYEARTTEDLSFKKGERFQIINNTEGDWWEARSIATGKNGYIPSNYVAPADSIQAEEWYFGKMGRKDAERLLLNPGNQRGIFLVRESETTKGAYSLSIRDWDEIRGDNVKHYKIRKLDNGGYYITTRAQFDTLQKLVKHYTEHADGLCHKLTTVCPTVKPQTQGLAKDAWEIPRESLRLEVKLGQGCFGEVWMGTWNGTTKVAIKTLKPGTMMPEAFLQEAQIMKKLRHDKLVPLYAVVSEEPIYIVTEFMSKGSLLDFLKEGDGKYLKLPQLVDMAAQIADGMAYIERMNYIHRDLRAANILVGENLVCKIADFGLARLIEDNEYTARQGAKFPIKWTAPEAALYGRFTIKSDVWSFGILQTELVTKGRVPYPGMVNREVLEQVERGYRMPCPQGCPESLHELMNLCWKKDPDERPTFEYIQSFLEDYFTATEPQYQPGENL

Structure (SMILES)	inhibition [1] [%]	inhibition [2] [%]	inhibition [3] [%]	inhibition [4] [%]	inhibition [5] [%]	inhibition [6] [%]	inhibition [7] [%]	inhibition [8] [%]	inhibition [9] [%]	inhibition [10] [%]	inhibition [11] [%]	inhibition [12] [%]	inhibition [13] [%]	inhibition [14] [%]	inhibition [15] [%]	inhibition [16] [%]	inhibition [17] [%]	inhibition [18] [%]	inhibition [19] [%]	inhibition [20] [%]
O=C(Nc1n[nH]c2nc(-c3ccc(O)cc3)c(Br)cc12)C1CC1	3.05	7.15	21.3	2.34	17.7	5.54	25.7	4.14	17.6	10.4	41.4	5.61	27.4	5.14	4.28	9.27	12.6	10.1	13	-1.54
C[C@@H](Oc1cc(-n2cnc3ccc(OCC4CCN(C)CC4)cc32)sc1C(N)=O)c1ccccc1Cl	4.52	2.78	13.7	1.38	-0.37	6.77	16.1	-8.99	-4.49	2.99	6.74	2.66	15.5	4.61	6.88	8.65	10.6	6.37	5.47	3.88
COc1cccc(-n2cnc3c(N/N=C/c4ccncc4)ncnc32)c1	-3.96	6.79	19	-1.12	1.4	0.88	6.95	7.7	3.46	1.07	4.59	7.55	36.4	-2.42	-3.33	-0.31	-1.09	-0.89	-0.68	-3.41
CCc1ccc(Oc2nccc(-c3c(-c4ccc(F)cc4)ncn3C3CCNCC3)n2)cc1	1.42	2.39	6.95	2.69	3.25	5.16	5.11	-2.28	-1.9	1.15	1.06	4.27	7.31	-0.22	-4.21	4.48	10.2	4.23	8.72	1.49
O=C(Nc1n[nH]c2cc(-c3cc(F)ccc3F)ccc12)C1CC1	0.78	3.33	7.71	0.6	1.91	1.12	4.67	-5.43	-2.35	3.8	11.7	2.25	8.92	0.04	-0.4	5.1	7.61	5.62	6.3	-1.79
CCN(CC)Cc1ccc(Nc2nccc(-c3cnn4ncccc34)n2)cc1	-3.39	2.7	11.3	3.62	16.2	7.95	47.7	-3.04	11.6	4.07	18.2	4.42	22.5	-3.68	-4.19	7.03	17.7	4.68	14	0.49
COc1ccc(-c2ccc3c(NC(=O)C4CC4)n[nH]c3n2)cc1	0.39	3.05	6.74	-0.58	0.09	0.61	3.42	-3.58	-0.42	2.92	21.7	2.13	8.75	0.8	-3.24	3.14	2	3.73	1.97	-1.88

Reference: ChEMBL document CHEMBL1961873, “Compounds: GSK PKIS; Assays: Nanosyn kinase panel” (2012)
